Source: PubChem BioAssay (several laboratories)
HGIII-sPLA2 inh: human group III sPLA2 inhibitors, primary screen, biochemical, QFRET, BODIPY PC-A2 liposome substrate | Group 3 secretory phospholipase A2 (Homo sapiens), Q9NZ20 | QFRET BODIPY PC-A2 liposome hydrolysis, fluorescence | inhibition, % at 12.2 µM | 370,000 compounds, 0.56% hits;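 active means inhibition above mean plus 3 SD of compounds lying within the high and low control bounds, cut at about 19% in these data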
SUMO HTRF inh: inhibitors of in vitro SUMOylation cascade, primary screen, biochemical, HTRF, uHTS | HTRF SUMOylation assay, SAE1/SAE2 + UBC9 | inhibition, % at 35 µM | 290,000 compounds, 0.36% hits; in the data active means inhibition above about 50%, passing the limit was not always enough; inconclusive means no clear call, values can overlap the other calls
Target sequence (P63279 whole entry, looked up): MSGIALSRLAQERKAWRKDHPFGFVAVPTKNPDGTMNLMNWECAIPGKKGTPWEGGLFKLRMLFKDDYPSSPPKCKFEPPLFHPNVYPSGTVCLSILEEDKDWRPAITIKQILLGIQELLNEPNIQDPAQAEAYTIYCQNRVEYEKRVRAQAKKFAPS
UBC13 inh: UBC13 polyubiquitin chain formation inhibitors, primary screen, biochemical, TR-FRET, uHTS; 330,000 compounds, 0.47% hits; AID 485273, 2010; Ubiquitin-conjugating enzyme E2 N (Homo sapiens), P61088; inhibition, % at 20 µM; in the data active means inhibition above about 45%, passing the limit was not always enough; inconclusive means no clear call, values can overlap the other calls
Target sequence (P61088 whole entry, looked up): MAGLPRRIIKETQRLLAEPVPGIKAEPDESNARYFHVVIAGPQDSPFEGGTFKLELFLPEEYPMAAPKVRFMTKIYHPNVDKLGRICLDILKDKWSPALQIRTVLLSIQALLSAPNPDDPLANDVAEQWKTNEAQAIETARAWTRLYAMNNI
GRIN3A LBD mod: binders of NR3A ligand-binding domain, primary screen, biophysical, differential scanning fluorimetry, uHTS; NR3A LBD differential scanning fluorimetry, Tm shift; 0% = protein alone, 100% = glycine-bound protein; Tm shift relative to glycine control, % at 25 µM; 340,000 compounds, 2.5% hits;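 active means melting temperature shift of at least 10% of the positive control shift, at one fixed dose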
Casp3 UBC13 ctr: CASP3 inhibitor validation, counterassay for project on UBE2N polyubiquitination blockers, biochemical, one dose | shares compounds with UBC13 inh | Recombinant caspase-3, Caspase-Glo 3/7 luminescence, 60 min | inhibition, % at 20 µM | 1,400 compounds, 4% hits;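 active means mean inhibition across replicates above about 26%, limit read from the data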
Target sequence (P42574 whole entry, looked up): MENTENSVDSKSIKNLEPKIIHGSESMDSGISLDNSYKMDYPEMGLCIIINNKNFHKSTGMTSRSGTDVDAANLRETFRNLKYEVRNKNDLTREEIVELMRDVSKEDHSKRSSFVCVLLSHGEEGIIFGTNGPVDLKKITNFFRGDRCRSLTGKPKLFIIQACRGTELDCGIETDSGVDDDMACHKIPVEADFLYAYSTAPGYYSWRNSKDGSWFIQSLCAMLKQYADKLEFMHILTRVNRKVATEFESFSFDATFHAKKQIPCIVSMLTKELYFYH
UBC13 confirm: UBC13 polyubiquitination inhibitors, single-point retest, confirmation, biochemical, TR-FRET, single concentration. shares compounds with UBC13 inh. inhibition, % at 10 µM. 1,400 compounds, 68% hits; in the data active means inhibition above about 45%; inconclusive means no clear call, values can overlap the other calls
A number is an active result; 0 = inactive; ? = inconclusive; - = not tested or not shown. The list is not random: actives were taken first. Their share in the collection is about 3.3%.

SMILES	HGIII-sPLA2 inh	SUMO HTRF inh	UBC13 inh	GRIN3A LBD mod	Casp3 UBC13 ctr	UBC13 confirm
COC(=O)[C@]12C[C@H](CC(=O)NCc3ccc(OC)c(OC)c3)C(=O)N(Cc3ccco3)C1=C[C@H](C(C)(C)C)O[C@@H]2C	0	-	-	-	-	-
O=[N+]([O-])c1ccc(Nc2ccccc2)c2nonc12	0	0	0	0	-	-
COc1ccc(-n2c(SCC(=O)NCC3CCCO3)nnc2-c2ccncc2)cc1 (stereo not given)	0	-	-	-	-	-
CC1(C)Cc2c(sc(NC(=O)C(=O)NCC3CCCO3)c2C(N)=O)CO1 (stereo not given)	0	0	81	0	0	106
CN1CCN(Cc2nc3ccccc3c(=O)n2Cc2nc(-c3ccc([N+](=O)[O-])cc3)cs2)CC1	0	0	79	0	0	57
CC(C)(C)CN1CCNC[C@H]1Cc1cccc2ccccc12	0	-	47	0	0	0
COc1cc2nc(N3CCNCC3)nc(N)c2cc1OC	0	0	107	0	0	118
CCOc1ccc(NC(=O)CCCOc2cc(=O)n(C)c3ccccc23)cc1	0	0	74	0	0	76
O=S1(=O)c2ccc(Br)cc2OC[C@H](Cc2ccccc2)N1Cc1cn(CCC2OCCCO2)nn1	0	-	-	-	-	-
CCCCCCCCCCCCCCCC[n+]1cccc(C(=O)N(CC)CC)c1	0	0	69.6	0	0	93.6
CN(Cc1ccc(Cl)c(Cl)c1)C(=O)c1cccc(S(=O)(=O)N2CCN(Cc3ccccc3)CC2)c1	0	-	85.9	0	0	104.4
C(=N\Nc1ncnc2sc3c(c12)CCC3)/c1ccncc1	0	0	0	0	-	-
CC(C)[C@H](NC(=O)[C@H](Cc1ccccc1)NC(=O)OC(C)(C)C)C(=O)N1CCC2CCN(S(=O)(=O)c3ccccc3)CC21 (stereo not given in full)	0	-	-	-	-	-
CCCC[C@@H]1CNCCN1CCc1cc(C(F)(F)F)cc(C(F)(F)F)c1	0	-	55	0	0	0
COc1cc(/C=C/c2ccc3cccc(O)c3n2)cc(Br)c1OC	0	0	0	0	-	-
CC[C@H](C)Cc1cn([C@@H](CCCN=C(NC(=O)OC(C)(C)C)NC(=O)OC(C)(C)C)C(=O)NCCCCCCCCCCC(=O)N2CCN(C(=O)OC(C)(C)C)CC2)nn1	-	-	53.9	0	0	0
O=C(Nc1ccc(Cl)cc1)Nc1nc(-c2sccc2Br)cs1	0	0	0	0	-	-
O=C(CCCCCN1C(=O)c2cccc3cccc(c23)C1=O)NCCO	0	0	47	0	0	0
Cc1ccc(-c2csc(NC(=O)CSc3nc4ccccc4c(=O)n3CCCN(C)C)n2)cc1	0	0	89	0	0	94
CC1CCN(CCCNC(=O)c2ccc3c(=O)n(Cc4ccc(Cl)cc4)c(=S)[nH]c3c2)CC1	0	0	52.9	0	0	73.1
O=[N+]([O-])c1ccc(Cl)cc1CN1CCCCCC1	0	0	0	0	-	-
Cc1cc2nc(NCCCO)n(CC(=O)c3cc(C(C)(C)C)c(O)c(C(C)(C)C)c3)c2cc1C	0	-	70	0	0	49
CN1CCc2c(sc(N)c2C(=O)c2ccc(Cl)cc2)C1	0	0	0	0	-	-
c1ccc2c(C[C@@H]3CNCCN3CCCCC3CCCCC3)cccc2c1	0	-	74	0	0	61
CC(C(=O)NC1CCCC1)N(C(=O)c1snc(C(N)=O)c1N)c1ccc2c(c1)OCCO2 (stereo not given)	0	0	72	0	0	72
SMILES	HGIII-sPLA2 inh	SUMO HTRF inh	UBC13 inh	GRIN3A LBD mod	Casp3 UBC13 ctr	UBC13 confirm
CCCC[C@@H](CCCc1ccc(F)cc1)CCC(=O)N(c1ccccc1)c1ccccc1	0	-	-	-	-	-
CCCCCc1cc(=O)oc2c(C(CCN3CCCC3)c3ccc(N(C)C)cc3)c(OC)cc(OC)c12 (stereo not given)	0	0	82	0	0	0
CCC(C)[C@H]1CNC(=S)N1CCc1cc(C(F)(F)F)cc(C(F)(F)F)c1 (stereo not given in full)	0	0	0	0	-	-
O=C(NCC1CCN(Cc2ccccc2F)CC1)C1CCCN(c2ncnc3c2nc2n3CCCCC2)C1 (stereo not given)	0	0	47	0	0	60
COc1ccc(C)c2sc(N(CCCN(C)C)C(=O)c3ccc(S(=O)(=O)N4CCc5ccccc5C4)cc3)nc12	0	-	-	0	-	-
COc1ccc(S(=O)(=O)NCC(=O)N2CCN(c3ccccn3)CC2)c(OC)c1	0	-	-	-	-	-
CCn1c(=O)cc(SCC(=O)N2CCN(C3CCCCC3)CC2)c2ccccc21	0	0	79	0	0	?
CC(C)(C)c1csc(NC(=O)Nc2ccccc2)n1	0	0	0	0	-	-
COc1ccccc1-c1sc2cc3c(cc2c1C#Cc1cncn1C)OCO3	0	-	45	0	0	0
CCOc1ccc(NC(=S)Nc2cccc3ccccc23)cc1	0	0	0	0	-	-
O=C1CCC[C@H]2Cc3nc4ccccc4cc3C[C@]23CCCN13	0	-	-	-	-	-
O[C@H](COc1ccc(F)cc1)CN1CCC(C(O)(c2ccccc2)c2ccccc2)CC1	0	-	-	-	-	-
FC(F)(F)c1cc(CO[C@@H]2CCCN[C@@H]2c2ccccc2)cc(C(F)(F)F)c1	0	-	58	0	0	55
COc1ccc(/C=C2/Sc3ccc(C(=O)NCCN4CCCCCC4)cc3NC2=O)cc1	0	0	67	0	0	86
COc1ccc(NC2CCCN(C(=O)c3ccc(C(C)=O)cc3)C2)cc1 (stereo not given)	0	0	0	0	-	-
Cc1[nH]c(=S)c(C#N)c(-c2ccccc2)c1C(=O)Nc1ccccc1	0	0	51	0	0	?
O=C(NC(=S)Nc1c(Cl)cc(Cl)cc1Cl)c1ccccc1	0	-	-	-	-	-
NC(=S)N=Nc1c(O)[nH]c2cc(F)c(F)cc12	0	0	82	0	0	99
Cc1ccc(NC(=O)c2ccc(NCCN)c([N+](=O)[O-])c2)cc1Cl	0	0	67.3	0	0	82.9
C#CCOCCOCCOCCNc1nc(N2CCN(C(=O)CCCCCCCCCCNC(=O)[C@@H](CCSC)n3cc(CCO)nn3)CC2)nc(N2CCN(C(=O)CCCCCCCCCCNC(=O)[C@H](CCCN=C(N)N)n3cc(C[C@@H](C)CC)nn3)CC2)n1	-	-	127.7	0	0	123.0
O=C(CSc1cc(Cl)ccc1Cl)N/N=C/c1ccc[nH]1	0	-	-	-	-	-
